A selection: hits, their analogues and other compounds. The true share with any hit is near 0.9%.
SRC3 TRFRET art = TR-FRET detection interference compounds, artefact control for PPARgamma SRC-3 recruitment agonists, biochemical, TR-FRET ratio | TR-FRET artefact counter-screen, PPARgamma/SRC-3 format; active compounds read high | TR-FRET ratio at 8 µM | actives 0.39% (n = 99,000)
PPARg SRC2 recr = agonists of PPARg-SRC-2 recruitment, primary screen, biochemical, HTS; Peroxisome proliferator-activated receptor gamma (Homo sapiens), P37231; PPARgamma LBD-SRC-2 recruitment; activation, % at 8 µM; actives 0.34% (n = 200,000); in the data active = activation above about 22%;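 also: 0% = vehicle and 100% = reference agonist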
TR-FRET SRC-2 ct = TR-FRET signal artefacts, primary screen, artefact control for PPARgamma SRC-2 agonist project, biochemical; TR-FRET artefact counter-screen; active compounds read high; TR-FRET ratio at 8 µM; actives 0.4% (n = 200,000)
PPARg SRC-3 ag = PPARgamma agonists recruiting SRC-3 coactivator, primary screen, biochemical; Peroxisome proliferator-activated receptor gamma (Homo sapiens), P37231; biochemical PPARgamma/SRC-3 coactivator recruitment assay; activation, % at 8 µM; actives 0.26% (n = 200,000); AID 731, 2007; in the data active = activation above about 23%;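 also: 0% = DMSO and 100% = reference agonist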
SRC1 TRFRET art = TR-FRET detection interference compounds, primary screen, artefact control for PPARgamma SRC-1 recruitment agonists, biochemical, TR-FRET emission ratio | TR-FRET detection artefact counter-screen; active compounds read high | TR-FRET ratio at 8 µM | actives 0.34% (n = 99,000) | AID 1051, 2008; in the data active = TR-FRET ratio above about 2300
PPARg SRC1 recr = PPARgamma agonists recruiting SRC-1 coactivator, primary screen, biochemical. Peroxisome proliferator-activated receptor gamma (Homo sapiens), P37231. PPARgamma-SRC-1 coactivator recruitment biochemical assay. activation, % at 8 µM. actives 0.41% (n = 200,000); in the data active = activation above about 19%;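 also: 0% = DMSO and 100% = reference agonist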
PPARg SRC2 ag = agonists of PPARgamma SRC-2 coactivator recruitment, confirmation, biochemical, HTS; activation, % at 8 µM; biochemical SRC-2 recruitment by PPARgamma; actives 52% (n = 790); shares compounds with PPARg SRC-3 ag; in the data active = activation above about 22%;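 also: 0% = vehicle alone and 100% = reference agonist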
PPARg SRC1 conf = PPARgamma agonists recruiting SRC-1 coactivator, confirmation, biochemical. activation, % at 8 µM. shares compounds with PPARg SRC-3 ag. actives 43% (n = 790). PPARgamma–SRC-1 coactivator recruitment biochemical assay; in the data active = activation above about 20%;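 also: 0% = vehicle wells and 100% = reference agonist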
PPARg SRC3 conf = PPARgamma-driven SRC-3 coactivator recruitment agonists, confirmation, biochemical. actives 29% (n = 790). shares compounds with PPARg SRC-3 ag. AID 1301, 2008. activation, % at 8 µM. biochemical PPARgamma-SRC-3 coactivator recruitment, agonist mode; in the data active = activation above about 24%;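 also: 0% = vehicle wells and 100% = reference agonist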
Target sequence (P37231 whole entry, looked up): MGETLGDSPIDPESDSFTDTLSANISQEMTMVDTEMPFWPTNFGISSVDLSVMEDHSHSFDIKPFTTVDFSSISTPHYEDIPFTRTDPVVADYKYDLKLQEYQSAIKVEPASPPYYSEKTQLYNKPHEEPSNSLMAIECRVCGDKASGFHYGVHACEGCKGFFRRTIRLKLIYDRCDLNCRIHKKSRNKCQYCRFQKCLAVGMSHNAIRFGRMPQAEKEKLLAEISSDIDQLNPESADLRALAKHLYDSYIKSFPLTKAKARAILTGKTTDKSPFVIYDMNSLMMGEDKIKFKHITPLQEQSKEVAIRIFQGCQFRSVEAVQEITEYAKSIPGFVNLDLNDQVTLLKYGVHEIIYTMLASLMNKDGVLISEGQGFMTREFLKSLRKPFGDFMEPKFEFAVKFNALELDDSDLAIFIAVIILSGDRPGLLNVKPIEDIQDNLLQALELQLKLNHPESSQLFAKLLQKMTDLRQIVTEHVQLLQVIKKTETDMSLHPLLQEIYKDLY
Target sequence (Q9Y6Q9 whole entry, looked up): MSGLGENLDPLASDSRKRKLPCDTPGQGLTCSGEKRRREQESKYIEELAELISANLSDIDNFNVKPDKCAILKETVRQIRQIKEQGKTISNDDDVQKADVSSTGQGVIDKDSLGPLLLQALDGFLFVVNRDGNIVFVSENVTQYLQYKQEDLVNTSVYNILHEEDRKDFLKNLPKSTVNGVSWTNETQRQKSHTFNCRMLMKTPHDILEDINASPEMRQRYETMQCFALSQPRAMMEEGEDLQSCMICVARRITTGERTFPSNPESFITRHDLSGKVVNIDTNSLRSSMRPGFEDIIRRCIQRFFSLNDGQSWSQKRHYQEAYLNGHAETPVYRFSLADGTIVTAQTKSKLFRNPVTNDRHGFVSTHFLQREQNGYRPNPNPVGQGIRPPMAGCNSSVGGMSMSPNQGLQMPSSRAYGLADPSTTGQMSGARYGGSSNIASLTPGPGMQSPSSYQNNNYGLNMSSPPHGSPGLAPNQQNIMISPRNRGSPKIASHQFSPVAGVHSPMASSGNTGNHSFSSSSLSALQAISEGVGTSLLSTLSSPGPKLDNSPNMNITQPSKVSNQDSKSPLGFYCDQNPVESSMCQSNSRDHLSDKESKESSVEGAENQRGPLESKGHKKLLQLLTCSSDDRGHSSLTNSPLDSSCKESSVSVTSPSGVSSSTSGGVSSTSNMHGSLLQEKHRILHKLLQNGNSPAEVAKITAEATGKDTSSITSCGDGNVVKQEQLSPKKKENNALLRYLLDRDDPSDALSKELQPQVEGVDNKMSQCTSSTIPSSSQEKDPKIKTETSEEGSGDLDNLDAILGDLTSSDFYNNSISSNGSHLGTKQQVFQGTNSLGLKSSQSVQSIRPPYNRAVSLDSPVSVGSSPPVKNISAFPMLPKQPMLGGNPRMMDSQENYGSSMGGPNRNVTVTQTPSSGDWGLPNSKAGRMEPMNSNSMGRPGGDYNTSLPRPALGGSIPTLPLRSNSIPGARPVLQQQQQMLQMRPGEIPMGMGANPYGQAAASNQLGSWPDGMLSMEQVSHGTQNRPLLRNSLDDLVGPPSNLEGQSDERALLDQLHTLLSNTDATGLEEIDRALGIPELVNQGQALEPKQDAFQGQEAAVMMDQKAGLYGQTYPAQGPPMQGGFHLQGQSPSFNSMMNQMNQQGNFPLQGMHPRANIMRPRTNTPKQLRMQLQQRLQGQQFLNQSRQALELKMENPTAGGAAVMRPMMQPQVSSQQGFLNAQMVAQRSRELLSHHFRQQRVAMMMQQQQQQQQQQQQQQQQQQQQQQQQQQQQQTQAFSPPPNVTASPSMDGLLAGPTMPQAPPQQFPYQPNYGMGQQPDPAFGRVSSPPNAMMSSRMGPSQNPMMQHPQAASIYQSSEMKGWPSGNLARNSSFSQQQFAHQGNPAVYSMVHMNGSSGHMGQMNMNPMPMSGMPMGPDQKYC
Starred values were filed as active, the others as inactive. Rule as the data show it, unless noted: active = TR-FRET ratio above about 2000; inactive = the rest.

Screening N#CC1=C2SCN(Cc3ccccc3)CN2C(=O)CC1c1cccs1 (configuration not stated) returned PPARg SRC2 recr 23*, TR-FRET SRC-2 ct 2063*, PPARg SRC-3 ag 26*, PPARg SRC1 recr 13, PPARg SRC2 ag 23*, PPARg SRC1 conf 15 and PPARg SRC3 conf 15.
For Cc1sc(NC(=S)Nc2ccc(F)cc2)c(C(N)=O)c1C the results were SRC3 TRFRET art 2013, PPARg SRC2 recr 17, TR-FRET SRC-2 ct 1942, PPARg SRC-3 ag 12, SRC1 TRFRET art 2290, PPARg SRC1 recr 25*, PPARg SRC2 ag 26*, PPARg SRC1 conf 17 and PPARg SRC3 conf 15.
`O=C(O)C1CCC(Cn2c(SCc3cc(=O)n4ccccc4n3)nc3ccsc3c2=O)CC1` (configuration not stated) gave SRC3 TRFRET art 1691, PPARg SRC2 recr -3, TR-FRET SRC-2 ct 1680, PPARg SRC-3 ag 1, SRC1 TRFRET art 1763 and PPARg SRC1 recr 10.
`O=C(N/N=C/c1sc(N2CCOCC2)nc1-c1ccccc1)c1ccccc1O` gave SRC3 TRFRET art 1407, PPARg SRC2 recr -1, TR-FRET SRC-2 ct 1451, PPARg SRC-3 ag -5, SRC1 TRFRET art 1582 and PPARg SRC1 recr 1.
Screening CCOC(=O)/C(C#N)=C\C=C1C=CN(C)C=C1 returned PPARg SRC2 recr 32*, TR-FRET SRC-2 ct 1925, PPARg SRC-3 ag 21, PPARg SRC1 recr 24*, PPARg SRC2 ag 15, PPARg SRC1 conf 9 and PPARg SRC3 conf 9.
`O=C(CCSc1nnc2ccc3ccccc3n12)Nc1ccc(F)cc1` gave PPARg SRC2 recr 17, TR-FRET SRC-2 ct 1920, PPARg SRC-3 ag 33*, PPARg SRC1 recr 10, PPARg SRC2 ag 29*, PPARg SRC1 conf 24* and PPARg SRC3 conf 19.
For CC1=NNC(=O)C1CCC(=O)N/N=C(\C)c1ccccc1 (configuration not stated) the results were SRC3 TRFRET art 1476, PPARg SRC2 recr -1, TR-FRET SRC-2 ct 1390, PPARg SRC-3 ag 2, SRC1 TRFRET art 1740 and PPARg SRC1 recr 0.
For C#CCSc1ncc(-c2ccccc2)cn1 the results were SRC3 TRFRET art 1553, PPARg SRC2 recr 10, TR-FRET SRC-2 ct 1733, PPARg SRC-3 ag 6, SRC1 TRFRET art 2074, PPARg SRC1 recr 21*, PPARg SRC2 ag 5, PPARg SRC1 conf 4 and PPARg SRC3 conf 5.
`CSc1ccccc1-c1nnc(-c2ccccc2)o1` gave PPARg SRC2 recr 0, TR-FRET SRC-2 ct 1741, PPARg SRC-3 ag 9 and PPARg SRC1 recr 0.
Screening O=[N+]([O-])c1ccc(N/N=C/c2ccc[nH]2)cc1 returned SRC3 TRFRET art 1831, PPARg SRC2 recr 28*, TR-FRET SRC-2 ct 1763, PPARg SRC-3 ag 12, SRC1 TRFRET art 2294, PPARg SRC1 recr 17, PPARg SRC2 ag 6, PPARg SRC1 conf 8 and PPARg SRC3 conf 5.
CC(=O)Sc1nc(-c2ccccc2)[nH]c1S(=O)(=O)c1ccc(C)cc1 was read as SRC3 TRFRET art 1554, PPARg SRC2 recr 11, TR-FRET SRC-2 ct 1637, PPARg SRC-3 ag 37*, SRC1 TRFRET art 1927, PPARg SRC1 recr 22*, PPARg SRC2 ag 11, PPARg SRC1 conf 21* and PPARg SRC3 conf 18.
For CC(Sc1nc(N2CCCCC2)c2c(c1C#N)CCCC2)C(=O)O (configuration not stated) the results were PPARg SRC2 recr 30*, TR-FRET SRC-2 ct 1908, PPARg SRC-3 ag 18, PPARg SRC1 recr 19*, PPARg SRC2 ag 25*, PPARg SRC1 conf 16 and PPARg SRC3 conf 16.

Assay outcomes (PubChem)
